Assay outcomes as filed in PubChem.
CYP2C19 inh: blockers of cytochrome P450 2C19 activity – biochemical, luminescence, ADME assay, primary screen | CYP2C19 Supersomes, luciferin-H EGE luminescence, 30 min | inhibition, % at 5 µM | actives 21% (n = 96,000) | AID 778, 2007 | P33261;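 active means CYP2C19 inhibition above a set limit at 5 µM in the primary screen, cut at about 50% in these data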;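 further: plate controls were negative control wells for no effect and 2.5 mM tranylcypromine positive control for full effect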
PLAP activator: PLAP enzyme activators, biochemical, luminescence, HTS; activation fold at 20 µM; AID 696, 2007; purified PLAP enzyme, luminescent substrate read-out; active compounds read high; Alkaline phosphatase, placental type (Homo sapiens), P05187; actives 1.2% (n = 96,000); in the data active means activation fold above about 2
CYP2C19 activ: human CYP2C19 activators, primary screen, biochemical, luminescence | Cytochrome P450 2C19 (Homo sapiens), P33261 | AID 1025, 2008 | recombinant CYP2C19, luciferin-H EGE luminescence; active compounds read high; 0 = fully inhibited enzyme, 1 = untreated enzyme | 96,000 tested, under 10 active | activation factor at 5 µM;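 active means activation factor of at least 2 at 5 µM in the primary screen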;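 further: 0 = wells with 2.5 mM tranylcypromine and 1 = vehicle-only wells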
CYP2C9 activ: human CYP2C9 activators, primary screen, biochemical, luminescence; activation factor at 5 µM; recombinant CYP2C9, luciferin-H conversion; active compounds read high; factor 1 = untreated enzyme, 0 = blocked; actives 1.4% (n = 96,000); Cytochrome P450 2C9 (Homo sapiens), P11712;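 active means activation factor of 2 or more for CYP2C9 at a 5 µM dose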;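 further: 0 = sulfaphenazole-blocked wells and 1 = vehicle-only wells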
Target sequence (P11712 whole entry, looked up): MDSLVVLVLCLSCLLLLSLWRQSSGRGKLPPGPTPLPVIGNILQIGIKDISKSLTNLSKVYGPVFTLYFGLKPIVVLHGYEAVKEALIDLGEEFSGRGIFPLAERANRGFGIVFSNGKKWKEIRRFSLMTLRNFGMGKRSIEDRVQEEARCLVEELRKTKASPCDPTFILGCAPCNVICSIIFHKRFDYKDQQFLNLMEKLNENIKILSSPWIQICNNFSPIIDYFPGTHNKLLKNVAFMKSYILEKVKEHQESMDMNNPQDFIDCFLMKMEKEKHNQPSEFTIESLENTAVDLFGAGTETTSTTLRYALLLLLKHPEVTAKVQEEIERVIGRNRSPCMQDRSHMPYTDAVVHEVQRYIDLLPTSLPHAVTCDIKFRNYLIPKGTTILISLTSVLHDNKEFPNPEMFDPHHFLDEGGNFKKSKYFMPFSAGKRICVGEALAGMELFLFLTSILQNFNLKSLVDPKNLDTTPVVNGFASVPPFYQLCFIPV
CYP2C9 inh: blockers of cytochrome P450 2C9 activity – biochemical, luminescence, ADME assay, primary screen; AID 777, 2007; actives 20% (n = 96,000); P11712; inhibition, % at 5 µM; CYP2C9 Supersomes, luciferin-H conversion;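 active means blocking of liver enzyme CYP2C9 beyond about 50% at 5 µM, limit read from the data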
* = called active by the depositor. Compounds with a hit are over-represented: about 31% of the library has one in this group of screens.

SMILES	CYP2C19 inh	PLAP activator	CYP2C19 activ	CYP2C9 activ	CYP2C9 inh
CCc1ccc(C(=O)NCC2COc3ccccc3O2)o1 (stereo not drawn)	91.8*	1.5	0.1	0.4	58.0*
CCOC(=O)c1nn(-c2ccccc2)c(C)c1C(C)=O	99.9*	1.1	0	0.8	16.7
COc1cccc(-c2nnc3sc(-c4cccs4)nn23)c1	40.2	0.9	0.6	0.6	42.2
CC(C)OP(=O)(c1ccc(N(C)C)cc1)C(O)c1ccccc1 (stereo not drawn)	38.7	0.9	0.6	1.1	-5.9
Cc1ccc(Nc2ncnc3c2oc2ccccc23)cc1	53.4*	0.8	0.5	0.7	31.7
CCC(=O)Nc1ccc(C(=O)Nc2cccnc2)cc1	-9.9	0.9	1.1	1	1.5
Cc1ccn2cc(C(=O)Nc3ccccc3N3CCOCC3)nc2c1	44.7	0.9	0.6	0.5	45.2
Cc1ccc(C(=O)Nc2cccc(C(=O)O)c2)cc1	87.1*	1	0.1	0.5	54.5*
Clc1ccc(CNC2CCCC2)cc1	78.4*	0.9	0.2	0.8	18.9
CCOc1cccc(C2C(C(=O)c3ccc(C)o3)=C(O)C(=O)N2c2nccs2)c1 (stereo not drawn)	33.2	1	0.7	0.7	29.1
O=C(O)c1ccccc1SCC(=O)N1CCCCC1	-5.2	1	1.1	0.9	10.1
COc1ccc(S(=O)(=O)N(C)c2ccc(C(N)=O)cc2)cc1	44.4	1.4	0.6	0.5	49.8
S=C(c1ccc(-c2ccc(Cl)cc2Cl)o1)N1CCCCC1	62.0*	0.9	0.4	0.3	72.3*
O=C(c1ccccc1)N1CCCC(c2nc3c(nnn3Cc3ccccc3)c(=O)[nH]2)C1 (stereo not drawn)	24.0	1.3	0.8	0.2	78.0*
CCn1cnc2sc(C)c(C)c2c1=O	12.2	0.8	0.9	0.9	12.2
Cc1sc2ncn(CC(=O)NCCN3CCOCC3)c(=O)c2c1S(=O)(=O)N1CCC(C)CC1	-10.1	1.8	1.1	1	-3.8
Cc1ccc(C(=O)CSc2nnc(-c3ccc4[nH]c(C)c(C)c4c3)o2)cc1C	47.7	1.5	0.5	0.3	71.2*
CCOC(=O)N1CCN(C(=O)CN(c2cccc(C)c2)S(=O)(=O)c2ccc(C)cc2)CC1	72.4*	1.4	0.3	0.3	73.6*
COC(=O)c1[nH]c2ccccc2c1NC(=O)C(C)N1CCN(C(=O)c2ccco2)CC1 (stereo not drawn)	11.3	1.2	0.9	0.7	25.4
O=C1c2ccccc2NC(c2cccc(F)c2)N1Cc1ccco1 (stereo not drawn)	91.8*	0.9	0.1	0	95.6*
O=c1c2c3nc4ccccc4nc3n(CC3CCCO3)c2ncn1CCc1ccccc1 (stereo not drawn)	19.0	0.7	0.8	0.9	14.7
CC(=O)NCCn1c(SCC(=O)NCCC(C)C)nc2ccccc2c1=O	68.8*	0.9	0.3	0.9	10.8
O=C(O)CS(=O)(=O)CC(=O)O	-2.7	0.9	1	0.9	13.6
O=C(c1ccco1)N1CCN(/C(=N/S(=O)(=O)c2cccs2)c2ccccc2Cl)CC1	35.7	1.4	0.6	0.6	36.9
O=C(Nc1cccc2ccccc12)/C(=C/c1ccc([N+](=O)[O-])cc1)NC(=O)c1ccccc1	45.6	0.9	0.5	0.9	12.2
SMILES	CYP2C19 inh	PLAP activator	CYP2C19 activ	CYP2C9 activ	CYP2C9 inh
CCOCCCNC(=O)C(NC(=O)c1cnccn1)c1ccc(C)cc1 (stereo not drawn)	59.2*	1.5	0.4	1	-3.1
Clc1ccc(OCc2nc(-c3ccc(Br)o3)no2)cc1	-11.7	0.8	1.1	1.3	-25.4
CC(C)c1cc(C(N)=O)c(NC(=O)C2CCC2)s1	56.9*	1.2	0.4	0.5	54.6*
O=S(=O)(Nc1ccc(-c2cn3ccsc3n2)cc1)c1ccc2c(c1)OCCO2	76.4*	1.1	0.2	0.1	91.3*
CC(C)Nc1nc(SCC(=O)Nc2ccccc2)nc(N2CCOCC2)n1	81.7*	0.8	0.2	0.2	84.2*
COc1cccc(-n2nc(-c3ccnn3-c3ccc(C)cc3)c(=O)n(C)c2=O)c1	89.4*	1.1	0.1	0.2	83.5*
COc1ccc(CC(=O)N2CCCc3ccccc32)cc1	55.3*	1	0.4	0.8	19.6
Cc1ccc(C(=O)O)cc1N1C(=O)c2cccc3cc(Br)cc(c23)C1=O	12.1	1.1	0.9	0.9	7.2
CCCn1nc2cc(C(=O)N(CC)c3ccc(OC)cc3)ccc2c1OCC	16.8	0.9	0.8	0.7	25.5
COc1cccc(Nc2nc(-c3ccc(O)cc3)cs2)c1	48.7	0.9	0.5	0.2	82.1*
COc1cc(C)c(S(=O)(=O)N2CCN(C)CC2)cc1C	62.0*	1.2	0.4	1.1	-14.2
COc1cc(-c2nn3c(COc4ccccc4)nnc3s2)cc(OC)c1OC	11.9	0.8	0.9	0.7	25.4
CC(=O)OCCN(Cc1ccccc1)Cc1ccc2c(c1)OCO2	99.4*	1	0	0.2	84.4*
COc1ccc(CCNC(=O)C2CCN(S(=O)(=O)c3cc(OC)ccc3OC)CC2)cc1	34.3	1	0.7	1.5	-49.5
Cc1ccc(C2=NC(C)(C)NC2=O)cc1	83.6*	0.9	0.2	1	3.0
Cn1cc(C(=O)NCN2CCCCC2)c2ccccc21	3.1	1	1	1.1	-8.6
O=C(CCSCc1ccccc1Cl)N1CCN(c2cccc(Cl)c2)CC1	14.4	1.1	0.9	0.4	62.8*
Cn1c(=O)c(C(=S)NC(=O)C2CC2)c(N)n(Cc2ccccc2)c1=O	18.5	1.5	0.8	0.7	29.6
O=C(NS(=O)(=O)c1ccc2c(c1)OCCO2)c1ccccc1	-7.1	1.1	1.1	0.4	58.4*
C=CCn1c(SCC(=O)NCC(=O)OCC)nnc1-c1cccc(OC)c1	0.6	0.8	1	1.1	-6.7
CCOc1nc(-c2ccc(Cl)cc2Cl)ccc1C#N	40.1	0.9	0.6	1	1.1
